Several values for one entry are separate records, joined by “and”; a condition that tells them apart may be missing. Identical values can stand only once. Records with an inconclusive call do not appear. Where a call stands in place of a potency, no number is given. Activity calls are given as the source filed them. Calls come from the whole dose curve; as a rule, active = well fitted curve in the direction sought with a large enough effect; inconclusive = small, poorly fitted or top-dose-only effect, or another doubt; inactive = no such curve, though single readings can be large; an effect the other way counts as inactive or inconclusive.
Assay: qHTS of pediatric cancer cell lines to identify multiple opportunities for drug repurposing: Primary screen for A673 cells (AID 1347092); note: nearly all actives have a fitted effect of over 45% in size; note: potency is the fitted concentration of half-maximal effect
Conditions: A673 Ewing sarcoma viability, CellTiter-Glo ATP luminescence, 48 h; series mostly up to 46 µM
Outline: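 A673 cells (500-1,000 cells/well in growth media) were pre-incubated 5 h at 37 degrees C, then exposed to compounds for 48 h. Viability was read as CellTiter-Glo luminescence; concentration-response curves came directly from the primary screen.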

Row | SMILES | Potency
1 | CN1C(C(=O)Nc2ccccn2)=C(O)c2ccccc2S1(=O)=O | inactive
2 | COc1ccccc1OCCNCC(O)COc1cccc2[nH]c3ccccc3c12 (stereo not given) | inactive
3 | Cc1cc(C(C)(C)C)cc(C)c1CC1=NCCN1 | inactive
4 | Cc1cn([C@H]2C=C[C@@H](CO)O2)c(=O)[nH]c1=O | inactive
5 | COc1ccc2[nH]cc(CCNC(C)=O)c2c1 | inactive
6 | COc1ccccc1OCC(O)CN1CCN(CC(=O)Nc2c(C)cccc2C)CC1 (stereo not given) | inactive
7 | CC(C)C(=O)Nc1ccc([N+](=O)[O-])c(C(F)(F)F)c1 | 0.0118 µM (active)
8 | Cn1c(=O)c2[nH]cnc2n(C)c1=O | inactive
9 | CN1CCC(=C2c3ccccc3C=Cc3ccccc32)CC1 | 18.7 µM (active)
10 | Cc1ccc(-c2cc(C(F)(F)F)nn2-c2ccc(S(N)(=O)=O)cc2)cc1 | inactive

Assay: qHTS of pediatric cancer cell lines to identify multiple opportunities for drug repurposing: Primary screen for SK-N-MC cells (AID 1347093); note: potency is the fitted concentration of half-maximal effect
Conditions: SK-N-MC viability, CellTiter-Glo luminescence, 48 h; series mostly up to 46 µM
Outline: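 Metabolically active cells were quantified by ATP-dependent luminescence (CellTiter-Glo, 15 min at room temperature) following 48 h treatment. Cells had been plated at 500-1,000 per well and settled for 5 h beforehand.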

Row | SMILES | Potency
11 | CC(C)(Oc1ccc(C2CC2(Cl)Cl)cc1)C(=O)O (stereo not given) | inactive
12 | COc1ccc2c(c1)c(CC(=O)O)c(C)n2C(=O)c1ccc(Cl)cc1 | 29.6 µM (active)
13 | CCOC(=O)Nc1ccc(NCc2ccc(F)cc2)nc1N | inactive
14 | C[C@H]1c2cccc(O)c2C(O)=C2C(=O)[C@]3(O)C(O)=C(C(N)=O)C(=O)[C@@H](N(C)C)[C@@H]3[C@@H](O)[C@@H]21 | inactive
15 | CC1(CN2CCC(n3c(=O)[nH]c4ccccc43)CC2)OCc2ccccc2-n2cccc21 (stereo not given) | 33.2 µM (active)
16 | CN1CCC(=C2c3ccccc3CC(=O)c3sccc32)CC1 | 6.62 µM (active)
17 | OCCN(CCO)c1nc(N2CCCCC2)c2nc(N(CCO)CCO)nc(N3CCCCC3)c2n1 | 23.5 µM (active)
18 | C[C@](N)(Cc1ccc(O)c(O)c1)C(=O)O | inactive
19 | Fc1ccc([C@@H]2CCNC[C@H]2COc2ccc3c(c2)OCO3)cc1 | inactive
20 | O=C1Cc2cc(CCN3CCN(c4nsc5ccccc45)CC3)c(Cl)cc2N1 | inactive
21 | O=c1c(-c2ccc(O)cc2)coc2cc(O)cc(O)c12 | inactive
22 | CC1COc2c(N3CCN(C)CC3)c(F)cc3c(=O)c(C(=O)O)cn1c23 (stereo not given) | inactive
23 | CC(COc1ccccc1)N(CCCl)Cc1ccccc1 (stereo not given) | inactive

Assay: qHTS of pediatric cancer cell lines to identify multiple opportunities for drug repurposing: Primary screen for BT-37 cells (AID 1347094)
Conditions: BT-37 viability, CellTiter-Glo luminescence, 48 h; series mostly up to 57.3 µM
Outline: (§1)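 500-1,000 cells/well; 5 h pre-incubation 37 °C/5% CO2; compound pinned; 48 h; CellTiter-Glo, 15 min RT; luminescence. MIPE 11-pt from 0.78 nM, NPC 8-pt from 0.59 nM final. Bortezomib 2.3 µM final as positive control.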

Row | SMILES | Potency
24 | Cc1cn([C@H]2C[C@H](N=[N+]=[N-])[C@@H](CO)O2)c(=O)[nH]c1=O | inactive
25 | COc1ccc2c(c1)c(CC(=O)O)c(C)n2C(=O)c1ccc(Cl)cc1 | inactive
26 | CCOC(=O)Nc1ccc(NCc2ccc(F)cc2)nc1N | inactive
27 | CN1CCC(=C2c3ccccc3CC(=O)c3sccc32)CC1 | inactive
28 | OCCN(CCO)c1nc(N2CCCCC2)c2nc(N(CCO)CCO)nc(N3CCCCC3)c2n1 | inactive
29 | C[C@](N)(Cc1ccc(O)c(O)c1)C(=O)O | inactive
30 | Fc1ccc([C@@H]2CCNC[C@H]2COc2ccc3c(c2)OCO3)cc1 | inactive
31 | CC(C(=O)O)c1cccc(C(=O)c2ccccc2)c1 (stereo not given) | inactive
32 | CC1COc2c(N3CCN(C)CC3)c(F)cc3c(=O)c(C(=O)O)cn1c23 (stereo not given) | inactive
33 | CCC1(c2ccccc2)C(=O)NCNC1=O | inactive

Assay: qHTS of pediatric cancer cell lines to identify multiple opportunities for drug repurposing: Primary screen for NB-EBc1 cells (AID 1347095); note: potency is the fitted concentration of half-maximal effect
Conditions: NB-EBc1 neuroblastoma viability, CellTiter-Glo luminescence, 48 h; series mostly up to 46 µM
Outline: as §1

Row | SMILES | Potency
34 | Cc1cn([C@H]2C[C@H](N=[N+]=[N-])[C@@H](CO)O2)c(=O)[nH]c1=O | inactive
35 | CC12CC3CC(C)(C1)CC(N)(C3)C2 | inactive
36 | COc1ccc2c(c1)c(CC(=O)O)c(C)n2C(=O)c1ccc(Cl)cc1 | inactive
37 | CCOC(=O)Nc1ccc(NCc2ccc(F)cc2)nc1N | inactive
38 | C[C@H]1c2cccc(O)c2C(O)=C2C(=O)[C@]3(O)C(O)=C(C(N)=O)C(=O)[C@@H](N(C)C)[C@@H]3[C@@H](O)[C@@H]21 | inactive
39 | NC12CC3CC(CC(C3)C1)C2 | inactive
40 | CN(C)CCC=C1c2ccccc2C=Cc2ccccc21 | inactive
41 | CN1CCC(=C2c3ccccc3CC(=O)c3sccc32)CC1 | inactive
42 | Nc1nc2c(ncn2COC(CO)CO)c(=O)[nH]1 | inactive
43 | COc1ccccc1OCCNCC(O)COc1cccc2[nH]c3ccccc3c12 (stereo not given) | inactive
44 | Cc1cc(C(C)(C)C)cc(C)c1CC1=NCCN1 | inactive
45 | OCCN(CCO)c1nc(N2CCCCC2)c2nc(N(CCO)CCO)nc(N3CCCCC3)c2n1 | inactive
46 | Cc1cn([C@H]2C=C[C@@H](CO)O2)c(=O)[nH]c1=O | inactive
47 | COc1ccc2[nH]cc(CCNC(C)=O)c2c1 | inactive
48 | COc1ccccc1OCC(O)CN1CCN(CC(=O)Nc2c(C)cccc2C)CC1 (stereo not given) | inactive
49 | C[C@](N)(Cc1ccc(O)c(O)c1)C(=O)O | inactive
50 | Fc1ccc([C@@H]2CCNC[C@H]2COc2ccc3c(c2)OCO3)cc1 | inactive
51 | CC(C)C(=O)Nc1ccc([N+](=O)[O-])c(C(F)(F)F)c1 | inactive
52 | O=C1Cc2cc(CCN3CCN(c4nsc5ccccc45)CC3)c(Cl)cc2N1 | inactive
53 | CC(C(=O)O)c1cccc(C(=O)c2ccccc2)c1 (stereo not given) | inactive
54 | O=c1c(-c2ccc(O)cc2)coc2cc(O)cc(O)c12 | 23.7 µM (active)
55 | CC1COc2c(N3CCN(C)CC3)c(F)cc3c(=O)c(C(=O)O)cn1c23 (stereo not given) | inactive
56 | Cn1c(=O)c2[nH]cnc2n(C)c1=O | inactive
57 | CN1CCC(=C2c3ccccc3C=Cc3ccccc32)CC1 | inactive
58 | O=c1[nH]cc(F)c(=O)[nH]1 | 9.44 µM (active) and 2.64 µM (active)
59 | CCC1(c2ccccc2)C(=O)NCNC1=O | inactive
60 | Cc1ccc(-c2cc(C(F)(F)F)nn2-c2ccc(S(N)(=O)=O)cc2)cc1 | inactive
